# KB-3-1 tox: qHTS assay for MDR1-selective chemotherapeutics: Primary screen using the parental adenocarcinoma cell KB-3-1. KB-3-1 viability, CellTiter-Glo ATP luminescence, 72 h. Potency, µM (highest dose often 46.1 µM), hits mostly cytotoxic. 1.4% of 400,000 active; also: nearly all actives have a fitted effect of over 60% in size
#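 KB-3-1 parental drug-naive adenocarcinoma cells in DMEM/10% FBS, incubated 72 h at 37 C with pin-transferred compounds across a concentration series. Viability by CellTiter-Glo luminescence; concentration-response curves fitted after normalization.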
# IL1B secr inh: qHTS for Inhibitors of Inflammasome Signaling: IL-1-beta AlphaLISA Primary Screen. 4.7% of 360,000 active. activity change, % at 57.5 µM. THP-1 LPS/ATP IL-1B secretion, AlphaLISA, 16 h; hits give low values; in the data active = activity change below about -50%; inconclusive = mostly about -30% to -49%
#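 Secreted IL-1B measured by AlphaLISA bead assay after 16 h compound exposure of THP-1 cells; compounds (final up to 57.5 uM) added 1 h before LPS (250 ng/mL) and ATP (1.25 mM) stimulation; lower signal means less secretion.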
# HT1080-NT tox: qHTS for induction of synthetic lethality in tumor cells producing 2HG: qHTS for the HT-1080-NT fibrosarcoma cell line; HT-1080-NT fibrosarcoma viability, CellTiter-Glo ATP luminescence, 48 h; Potency, µM (doses to about 46.1 µM), usual class: cytotoxic; 1.6% of 360,000 active;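 also: NT is the 2HG producing partner of a matched IDH1 knockdown line; nearly all actives have a fitted effect of over 55% in size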
#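 Fibrosarcoma NT cells, 750 per well in 5% FBS RPMI, were exposed to compound for 48 hours. Viability: CellTiter-Glo luminescence.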
# KB-V1 cytotox: qHTS assay for MDR1-selective chemotherapeutics: Primary screen using the drug-selected MDR subline cells KB-V1 | 3.4% of 400,000 active | Potency, µM (titrated, usually from 46.1 µM), most hits filed as cytotoxic | AID 1347076, 2019 | KB-V1 MDR cells viability, CellTiter-Glo, 72 h; also: nearly all actives have a fitted effect of over 60% in size
#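 In this primary screen, KB-V1 cells overexpressing P-gp are incubated with library compounds (lowest to highest concentration) for 72 h at 37 degrees C before a luminescent ATP viability read.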
# HT1080 IDH1KD tx: qHTS for induction of synthetic lethality in tumor cells producing 2HG: qHTS for the HT-1080-IDH1KD cell line. Potency, µM (titrated, usually from 46.1 µM), actives largely listed as cytotoxic. HT-1080 IDH1 knockdown viability, ATP luminescence, 48 h. 2% of 360,000 active. AID 686971, 2013
#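 Assay cells: HT-1080 with IDH1 knockdown, 750 per well, RPMI/5% FBS. Exposure: 48 h at 37 °C following 2 h pre-incubation. Read: CellTiter-Glo luminescence; fitted concentration-response, curve class assigned.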
# Hits are given with their value; n = inactive; u = inconclusive; x = no result given. Only some compounds are listed: those with a hit (about 8.8% of all), similar ones and a draw of the others. Unless noted, calls follow the shape of the dose curve; as a rule, active = well fitted curve in the direction sought with a large enough effect; inconclusive = small, poorly fitted or top-dose-only effect, or another doubt; inactive = no such curve, though single readings can be large; an effect the other way counts as inactive or inconclusive.
SMILES,KB-3-1 tox,IL1B secr inh,HT1080-NT tox,KB-V1 cytotox,HT1080 IDH1KD tx
O=C(CN1CCCN(Cc2ccccc2Cl)S1(=O)=O)NCc1ccccc1,u,x,x,n,x
CC(C)(CO)NCc1cc(Br)ccc1OCc1ccccc1,n,-66,n,n,u
CC(C)(C)C(c1nc2ccccc2[nH]1)n1c(-c2ccsc2)nc2ccccc21 (stereo not given),u,-52.6,u,u,u
CC(NC(=O)c1ccco1)c1nc(-c2ccccc2Cl)no1 (stereo not given),n,n,n,n,n
Cn1cccc/c1=N\c1cccc[n+]1C,n,n,n,n,23µM
COc1cc2nc(=S)n3[nH]c(CCn4nc(C)cc4C)nc3c2cc1OC,u,n,u,u,u
CN(CC(=O)Nc1cccc(F)c1)C(=O)c1ccc(COc2ccccc2)cc1,u,u,26µM,u,n
COc1ccc(NC(=O)Nc2ccc(OC)c(OC)c2)c([N+](=O)[O-])c1,n,n,n,n,n
COc1ccc(/C=C/C(=O)NCC(=O)N2CCC(N(C)CCN3CCOCC3)CC2)cc1OC,n,n,n,n,n
CN(Cc1nc2ccccc2c(=O)[nH]1)C(=O)c1cccc(S(=O)(=O)N2CCCC2)c1,n,n,n,u,n
Cn1c(-c2sc3cc(C(F)(F)F)cnc3c2-c2ccccn2)n[nH]c1=S,n,n,n,n,n
Cc1cccc(NC(=O)/C=C/c2ccc(Cl)cc2)n1,n,n,n,16.4µM,u
O=C1[C@H]2[C@@H]3CCN1CCC[C@@H]2C=C[C@@H]3c1ccc(Br)cc1,n,n,n,n,u
Cc1cccc(Nc2nc(NCCCN3CCOCC3)nc(N)c2[N+](=O)[O-])c1,n,-79.8,n,n,n
C/C(=N\S(=O)(=O)c1ccc(C)cc1)N1CCN(S(=O)(=O)c2ccccc2)C1C(C)C (stereo not given),n,n,n,5.8µM,n
Nc1nc(CSC(=S)N2CCN(c3ccccc3)CC2)nc(Nc2ccccc2)n1,n,n,n,3.26µM,n
Cc1cccc(NC(=O)Cc2coc3ccc4ccccc4c23)n1,n,n,u,n,7.08µM
O=C(Nc1ccc(Nc2ccccc2)cc1)c1c(Cl)cccc1Cl,n,-87.5,n,n,u
Cc1cccc(NNC(=O)C2CCC2)c1,n,n,7.31µM,n,7.31µM
CCCCN(CCCC)C(=S)N/N=C/c1c(C)[nH]n(-c2ccccc2)c1=O,u,n,u,n,6.51µM
COc1ccccc1CCNC(=O)CSc1nc(=O)[nH]c2c1CCC2,n,n,n,n,n
CCn1c(CCNC(=O)c2ccc(F)cc2)nc2ccccc21,n,u,n,n,n
CC1=CC(=O)C(Sc2ccc(C)cc2)=CC1=O,u,-78,21µM,n,u
COc1cc(C(=O)OCC(=O)N2CCN(S(=O)(=O)c3ccc(C)cc3C)CC2)c([N+](=O)[O-])cc1OC,n,n,n,9.2µM,n
N#CC1c2ccccc2-c2ccccc2N1C(=O)c1ccccc1 (stereo not given),u,n,u,14.6µM,9.2µM
SMILES,KB-3-1 tox,IL1B secr inh,HT1080-NT tox,KB-V1 cytotox,HT1080 IDH1KD tx
CCCC(/C=C/c1ccc(OC(C)=O)cc1)=C1/c2ccccc2C(=O)N1c1ccccc1,n,-62.7,n,n,n
COc1cccc(NC2=C(Cl)C(=O)OC2OC(=O)c2ccco2)c1 (stereo not given),n,u,u,n,n
COc1ccc(/C=C/C(=O)NC(=S)NNC(=O)c2cc(OC)c(OC)c(OC)c2)cc1,n,n,n,u,u
CN(CC(=O)Nc1ccc(Cl)c(Cl)c1)Cc1nnc(-c2ccc(F)cc2)o1,n,-58.1,n,u,n
O=c1[nH]c(-c2ccccc2)nn1-c1ccc(Br)cc1Br,n,u,n,n,n
CCCN1C(=O)c2ccccc2NC1c1ccc(OC)cc1OC (stereo not given),n,n,n,u,n
O=C(c1cc(-c2ccc(O)cc2)on1)N1CCN(c2ccccc2)CC1,u,-54,n,u,n
COc1ccccc1N1CCN(C2=Nc3cccc4cccc2c34)CC1,u,-56,u,n,13µM
Cc1cccc(-c2nc(NCCCN3CCOCC3)c3ccccc3n2)c1,u,n,u,n,u
CCCn1c(-c2ccc(S(=O)(=O)N3CCOCC3)cc2)csc1=Nc1ccc(OCC)cc1,n,x,x,n,x
CC(=O)c1c(C)[nH]c(C(=O)OCc2ccc(Br)cc2)c1C,u,n,u,6.5µM,u
CC1=NOC(=O)/C1=C\c1ccc(-c2ccc(Cl)c(C(=O)O)c2)o1,n,n,n,u,n
COc1cc2cc(CN(CCc3cccc(C)c3)C(=S)NCCCN3CCOCC3)c(=O)[nH]c2cc1OC,n,-62,n,n,u
O=C(Nc1ccc([N+](=O)[O-])cc1Cl)c1cc(Cl)ccc1O,1.2µM,-64,0.37µM,1µM,0.37µM
OC(c1ccc(F)c(F)c1)c1nc(-c2cccc(C(F)(F)F)c2)cs1 (stereo not given),n,n,u,n,u
Clc1ccc2c(N/N=C/c3ccccc3Br)ccnc2c1,u,-98,u,u,u
Cc1cnc(NC(=O)c2ccc3c(c2)OCCO3)s1,5.8µM,n,7.31µM,u,7.31µM
O=C(CSc1nc(-c2cccs2)cc(C(F)(F)F)n1)Nc1cc(OCC(F)(F)F)cc([N+](=O)[O-])c1,u,n,u,u,16µM
CCOC(=O)C(C)Oc1cccc2c(=O)n(CC(=O)Nc3ccc(OC)cc3)ccc12 (stereo not given),n,-55,n,u,n
COc1ccc(NCc2nc3ccccc3n2CCOc2ccc(C)cc2)cc1,u,-95.1,18.4µM,u,u
COC(=O)[C@@]12C[C@@H](CC(=O)N3CCC(c4ccccc4)CC3)C(=O)N(Cc3cccc4ccccc34)C1=CCC(C)(C)C2,n,n,n,n,n
CCN1CCN(c2ccc(S(=O)(=O)N3CCCCC3)cc2NC(=O)/C=C/c2ccc(F)cc2)CC1,n,u,n,n,n
CCOC(=O)c1[nH]c(C)c(C(=O)NCc2ccc(F)cc2)c1C,n,x,x,n,x
CN1CCN(CCCN2c3ccccc3Sc3ccc(S(=O)(=O)N(C)C)cc32)CC1,n,-106,18µM,21µM,12µM
CCC(=O)NNc1ccc(Br)cc1,n,n,3.7µM,n,4.1µM
CCc1nc2ccc(C(=O)N(CC)CCN(C)C)cn2c1N(CC)CCOC,n,n,n,n,n
CCOC(=O)c1ccc(-c2ccc(/C=C(\C#N)C(=O)Nc3c(C)cccc3Cl)o2)cc1,n,x,x,n,x
COc1cccc(-c2nc(CS(=O)(=O)CC(=O)N3CCCCC3)c(C)o2)c1,n,n,n,n,n
COc1cc2c(C#CCCO)c(-c3ccsc3)oc(=O)c2cc1OC,n,-73,n,n,n
COc1ccc([N+](=O)[O-])cc1NC(=O)Nc1cccc(Cl)c1,5.2µM,n,n,2.9µM,n

# Screening data (PubChem BioAssay)
